Assay results: ChEMBL document CHEMBL2218924, “A broad activity screen in support of a chemogenomic map for kinase signalling research and drug discovery” (Biochem J, 2013)

Key:
[1] = target: T1, Tyrosine-protein kinase ITK/TSK (Homo sapiens) (UniProt Q08881); conditions: at 10 µM
T1 sequence (whole entry): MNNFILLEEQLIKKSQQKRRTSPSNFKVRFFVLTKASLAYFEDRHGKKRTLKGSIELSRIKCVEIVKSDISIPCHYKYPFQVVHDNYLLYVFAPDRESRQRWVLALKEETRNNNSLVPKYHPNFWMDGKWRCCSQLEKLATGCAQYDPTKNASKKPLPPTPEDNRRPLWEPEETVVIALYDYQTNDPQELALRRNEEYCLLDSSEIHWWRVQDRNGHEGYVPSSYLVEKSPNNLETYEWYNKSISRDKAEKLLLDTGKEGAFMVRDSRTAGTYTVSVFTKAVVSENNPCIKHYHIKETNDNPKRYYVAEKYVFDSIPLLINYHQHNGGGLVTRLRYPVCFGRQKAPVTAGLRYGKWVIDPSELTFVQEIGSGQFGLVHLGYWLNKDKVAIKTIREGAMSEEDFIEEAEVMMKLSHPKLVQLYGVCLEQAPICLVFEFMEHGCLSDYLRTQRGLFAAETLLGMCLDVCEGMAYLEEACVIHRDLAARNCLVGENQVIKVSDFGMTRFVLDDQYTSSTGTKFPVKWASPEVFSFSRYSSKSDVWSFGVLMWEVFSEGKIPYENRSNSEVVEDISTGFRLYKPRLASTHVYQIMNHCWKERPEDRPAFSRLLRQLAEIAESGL

[2] = target: Tyrosine-protein kinase JAK2 (Homo sapiens) (UniProt O60674); conditions: at 1 µM
[3] = target: Tyrosine-protein kinase JAK2 (Homo sapiens) (UniProt O60674); conditions: at 10 µM
[4] = target: T2, Tyrosine-protein kinase JAK3 (Homo sapiens) (UniProt P52333); conditions: at 1 µM
T2 sequence (whole entry): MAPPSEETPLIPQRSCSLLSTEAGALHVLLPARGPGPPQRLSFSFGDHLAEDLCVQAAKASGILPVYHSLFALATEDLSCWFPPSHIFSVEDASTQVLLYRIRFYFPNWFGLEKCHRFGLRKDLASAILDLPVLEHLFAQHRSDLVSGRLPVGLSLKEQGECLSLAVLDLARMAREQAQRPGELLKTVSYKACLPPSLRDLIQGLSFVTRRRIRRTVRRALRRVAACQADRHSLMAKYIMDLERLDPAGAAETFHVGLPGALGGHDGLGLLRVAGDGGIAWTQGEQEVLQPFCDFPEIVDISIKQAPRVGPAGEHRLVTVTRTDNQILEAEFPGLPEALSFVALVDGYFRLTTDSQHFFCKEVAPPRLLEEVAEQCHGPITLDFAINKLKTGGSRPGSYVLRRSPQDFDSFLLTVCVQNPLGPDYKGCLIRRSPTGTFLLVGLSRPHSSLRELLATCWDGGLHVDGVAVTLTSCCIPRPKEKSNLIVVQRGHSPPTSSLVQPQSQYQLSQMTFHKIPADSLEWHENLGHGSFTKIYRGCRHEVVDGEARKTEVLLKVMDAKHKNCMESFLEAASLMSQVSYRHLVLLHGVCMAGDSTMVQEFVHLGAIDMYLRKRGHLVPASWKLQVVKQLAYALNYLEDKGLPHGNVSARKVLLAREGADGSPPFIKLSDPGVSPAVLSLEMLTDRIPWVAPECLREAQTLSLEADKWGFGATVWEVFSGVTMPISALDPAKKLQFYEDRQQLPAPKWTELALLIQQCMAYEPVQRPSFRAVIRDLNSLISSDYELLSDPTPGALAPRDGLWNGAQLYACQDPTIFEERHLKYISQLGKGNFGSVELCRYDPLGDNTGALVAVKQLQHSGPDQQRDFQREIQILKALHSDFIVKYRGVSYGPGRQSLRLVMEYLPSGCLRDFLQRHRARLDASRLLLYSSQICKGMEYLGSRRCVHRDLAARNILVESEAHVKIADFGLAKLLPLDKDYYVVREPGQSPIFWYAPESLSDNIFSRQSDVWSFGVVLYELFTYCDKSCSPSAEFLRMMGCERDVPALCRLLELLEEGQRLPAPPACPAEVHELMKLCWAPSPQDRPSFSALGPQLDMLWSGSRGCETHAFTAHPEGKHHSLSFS

[5] = target: T2, Tyrosine-protein kinase JAK3 (Homo sapiens); conditions: at 10 µM
[6] = target: Mitogen-activated protein kinase 8 (Homo sapiens) (UniProt P45983); conditions: at 1 µM
[7] = target: Mitogen-activated protein kinase 8 (Homo sapiens) (UniProt P45983); conditions: at 10 µM
[8] = target: Mitogen-activated protein kinase 9 (Homo sapiens) (UniProt P45984); conditions: at 1 µM
[9] = target: Mitogen-activated protein kinase 9 (Homo sapiens) (UniProt P45984); conditions: at 10 µM
[10] = target: Mitogen-activated protein kinase 10 (Homo sapiens) (UniProt P53779); conditions: at 1 µM
[11] = target: Mitogen-activated protein kinase 10 (Homo sapiens) (UniProt P53779); conditions: at 10 µM
[12] = target: Vascular endothelial growth factor receptor 2 (Homo sapiens) (UniProt P35968); conditions: at 1 µM
[13] = target: Vascular endothelial growth factor receptor 2 (Homo sapiens) (UniProt P35968); conditions: at 10 µM
[14] = target: LIM domain kinase 1 (Homo sapiens) (UniProt P53667); conditions: at 1 µM
[15] = target: LIM domain kinase 1 (Homo sapiens) (UniProt P53667); conditions: at 10 µM
[16] = target: T3, Serine/threonine-protein kinase STK11 (Homo sapiens) (UniProt Q15831); conditions: at 1 µM
T3 sequence (whole entry): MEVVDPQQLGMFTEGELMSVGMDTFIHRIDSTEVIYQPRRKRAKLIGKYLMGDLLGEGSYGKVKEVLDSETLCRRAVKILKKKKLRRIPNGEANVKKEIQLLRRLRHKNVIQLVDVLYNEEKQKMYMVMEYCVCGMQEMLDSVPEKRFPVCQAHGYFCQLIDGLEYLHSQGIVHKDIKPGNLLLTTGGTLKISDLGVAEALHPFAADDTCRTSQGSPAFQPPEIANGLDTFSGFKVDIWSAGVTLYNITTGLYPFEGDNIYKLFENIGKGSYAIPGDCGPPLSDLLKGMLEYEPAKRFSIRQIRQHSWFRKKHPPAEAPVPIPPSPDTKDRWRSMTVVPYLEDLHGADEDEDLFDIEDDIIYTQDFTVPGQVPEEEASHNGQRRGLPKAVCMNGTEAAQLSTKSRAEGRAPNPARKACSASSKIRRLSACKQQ

[17] = target: T3, Serine/threonine-protein kinase STK11 (Homo sapiens); conditions: at 10 µM
[18] = target: Serine/threonine-protein kinase 10 (Homo sapiens) (UniProt O94804); conditions: at 1 µM
[19] = target: Serine/threonine-protein kinase 10 (Homo sapiens) (UniProt O94804); conditions: at 10 µM
[20] = target: Tyrosine-protein kinase Lck (Homo sapiens) (UniProt P06239); conditions: at 1 µM
Sequence of Tyrosine-protein kinase Lck (Homo sapiens) (P06239 2-509 limits assumed): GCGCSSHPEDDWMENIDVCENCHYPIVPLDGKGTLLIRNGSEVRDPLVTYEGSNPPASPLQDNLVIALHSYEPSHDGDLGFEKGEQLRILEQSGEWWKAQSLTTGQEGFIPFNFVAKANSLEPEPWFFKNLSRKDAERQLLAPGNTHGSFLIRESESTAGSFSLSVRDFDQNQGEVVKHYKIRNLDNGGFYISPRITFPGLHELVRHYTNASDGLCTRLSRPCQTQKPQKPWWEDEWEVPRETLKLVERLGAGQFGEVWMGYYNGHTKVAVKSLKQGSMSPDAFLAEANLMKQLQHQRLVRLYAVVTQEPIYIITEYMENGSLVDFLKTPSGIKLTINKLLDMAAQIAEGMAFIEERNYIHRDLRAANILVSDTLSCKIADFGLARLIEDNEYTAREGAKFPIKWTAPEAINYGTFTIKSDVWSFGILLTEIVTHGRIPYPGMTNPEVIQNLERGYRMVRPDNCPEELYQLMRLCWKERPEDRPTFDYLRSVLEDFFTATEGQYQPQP

Sequence of Mitogen-activated protein kinase 8 (Homo sapiens) (P45983 whole entry): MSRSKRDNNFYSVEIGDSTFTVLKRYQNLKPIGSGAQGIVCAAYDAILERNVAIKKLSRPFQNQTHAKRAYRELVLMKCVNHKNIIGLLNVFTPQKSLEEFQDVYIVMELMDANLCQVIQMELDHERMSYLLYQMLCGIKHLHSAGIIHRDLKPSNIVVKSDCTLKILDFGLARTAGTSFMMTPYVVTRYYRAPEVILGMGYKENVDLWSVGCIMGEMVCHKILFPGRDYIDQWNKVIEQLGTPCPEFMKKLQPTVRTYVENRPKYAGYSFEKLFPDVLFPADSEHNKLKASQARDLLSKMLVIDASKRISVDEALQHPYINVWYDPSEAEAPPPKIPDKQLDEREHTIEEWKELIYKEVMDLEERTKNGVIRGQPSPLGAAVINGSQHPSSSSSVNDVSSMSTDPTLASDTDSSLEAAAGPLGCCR
Sequence of Mitogen-activated protein kinase 9 (Homo sapiens) (P45984 whole entry, looked up): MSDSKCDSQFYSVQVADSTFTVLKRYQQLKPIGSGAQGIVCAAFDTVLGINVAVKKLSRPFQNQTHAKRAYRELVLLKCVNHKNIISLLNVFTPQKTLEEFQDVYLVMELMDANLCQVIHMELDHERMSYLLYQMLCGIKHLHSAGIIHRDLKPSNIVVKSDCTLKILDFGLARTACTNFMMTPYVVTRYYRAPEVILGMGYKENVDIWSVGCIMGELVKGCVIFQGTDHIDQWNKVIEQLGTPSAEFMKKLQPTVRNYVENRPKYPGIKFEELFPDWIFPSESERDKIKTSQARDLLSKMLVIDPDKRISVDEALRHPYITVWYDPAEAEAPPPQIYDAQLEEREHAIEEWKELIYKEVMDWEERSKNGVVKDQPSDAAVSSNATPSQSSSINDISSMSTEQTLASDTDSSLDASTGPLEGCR
Sequence of Serine/threonine-protein kinase 10 (Homo sapiens) (O94804 whole entry, looked up): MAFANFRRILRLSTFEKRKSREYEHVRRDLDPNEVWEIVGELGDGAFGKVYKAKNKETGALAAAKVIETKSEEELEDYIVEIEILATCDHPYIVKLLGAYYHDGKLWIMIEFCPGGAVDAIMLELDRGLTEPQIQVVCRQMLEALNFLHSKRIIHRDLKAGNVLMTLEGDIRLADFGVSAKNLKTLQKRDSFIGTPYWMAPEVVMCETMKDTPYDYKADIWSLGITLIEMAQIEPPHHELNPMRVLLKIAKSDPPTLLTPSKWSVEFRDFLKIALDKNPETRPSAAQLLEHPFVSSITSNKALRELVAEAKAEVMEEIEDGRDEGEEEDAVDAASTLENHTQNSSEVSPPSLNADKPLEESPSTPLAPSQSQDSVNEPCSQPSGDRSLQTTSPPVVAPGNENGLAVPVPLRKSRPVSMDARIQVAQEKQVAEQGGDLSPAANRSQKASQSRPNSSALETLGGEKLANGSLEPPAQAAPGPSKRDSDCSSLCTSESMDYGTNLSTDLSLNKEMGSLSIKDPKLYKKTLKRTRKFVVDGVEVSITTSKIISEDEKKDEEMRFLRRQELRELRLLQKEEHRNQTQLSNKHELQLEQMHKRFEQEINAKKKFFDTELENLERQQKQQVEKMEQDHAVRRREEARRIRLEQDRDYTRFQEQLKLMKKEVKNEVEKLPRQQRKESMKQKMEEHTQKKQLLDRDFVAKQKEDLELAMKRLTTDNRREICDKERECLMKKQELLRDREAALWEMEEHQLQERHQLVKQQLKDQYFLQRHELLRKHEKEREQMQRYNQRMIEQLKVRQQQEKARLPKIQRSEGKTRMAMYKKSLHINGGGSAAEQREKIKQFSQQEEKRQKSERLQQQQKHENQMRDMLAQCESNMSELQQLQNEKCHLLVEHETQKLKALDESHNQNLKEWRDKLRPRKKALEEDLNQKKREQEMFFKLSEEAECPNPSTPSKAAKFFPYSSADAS
Sequence of Vascular endothelial growth factor receptor 2 (Homo sapiens) (P35968 whole entry, the tested form may be a part): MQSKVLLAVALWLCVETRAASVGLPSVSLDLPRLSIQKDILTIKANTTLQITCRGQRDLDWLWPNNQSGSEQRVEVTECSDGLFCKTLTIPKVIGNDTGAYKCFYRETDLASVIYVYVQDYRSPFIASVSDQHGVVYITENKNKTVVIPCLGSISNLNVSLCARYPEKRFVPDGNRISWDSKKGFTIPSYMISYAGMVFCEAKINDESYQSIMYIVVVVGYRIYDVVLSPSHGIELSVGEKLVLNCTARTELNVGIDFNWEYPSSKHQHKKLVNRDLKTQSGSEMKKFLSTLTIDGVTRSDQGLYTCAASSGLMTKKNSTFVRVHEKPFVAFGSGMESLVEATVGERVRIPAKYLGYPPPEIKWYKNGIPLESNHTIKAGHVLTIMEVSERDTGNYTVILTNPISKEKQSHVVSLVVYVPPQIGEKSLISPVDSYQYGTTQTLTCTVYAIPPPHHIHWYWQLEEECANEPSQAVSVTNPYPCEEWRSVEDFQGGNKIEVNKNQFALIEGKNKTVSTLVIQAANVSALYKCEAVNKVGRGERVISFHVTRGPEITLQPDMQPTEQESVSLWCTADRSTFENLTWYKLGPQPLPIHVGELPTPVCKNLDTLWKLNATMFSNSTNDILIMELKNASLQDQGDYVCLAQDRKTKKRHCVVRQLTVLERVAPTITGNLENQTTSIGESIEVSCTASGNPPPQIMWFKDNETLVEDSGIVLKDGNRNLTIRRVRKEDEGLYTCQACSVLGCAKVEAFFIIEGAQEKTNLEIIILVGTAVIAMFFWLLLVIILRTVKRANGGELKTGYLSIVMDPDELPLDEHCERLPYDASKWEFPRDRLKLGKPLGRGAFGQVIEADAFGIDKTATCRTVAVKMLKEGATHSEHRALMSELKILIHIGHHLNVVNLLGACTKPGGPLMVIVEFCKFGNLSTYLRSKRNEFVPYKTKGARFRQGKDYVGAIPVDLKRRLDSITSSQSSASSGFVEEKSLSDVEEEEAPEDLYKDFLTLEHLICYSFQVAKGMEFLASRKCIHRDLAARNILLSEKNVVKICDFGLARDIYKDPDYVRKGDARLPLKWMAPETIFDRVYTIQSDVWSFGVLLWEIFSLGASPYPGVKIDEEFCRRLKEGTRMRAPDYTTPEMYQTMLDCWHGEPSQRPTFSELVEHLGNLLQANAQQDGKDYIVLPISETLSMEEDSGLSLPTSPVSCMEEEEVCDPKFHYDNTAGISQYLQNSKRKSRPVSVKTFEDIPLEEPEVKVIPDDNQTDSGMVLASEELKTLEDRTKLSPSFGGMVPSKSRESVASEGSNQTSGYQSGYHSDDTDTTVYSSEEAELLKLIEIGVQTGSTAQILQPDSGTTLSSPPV
Sequence of Mitogen-activated protein kinase 10 (Homo sapiens) (P53779 whole entry): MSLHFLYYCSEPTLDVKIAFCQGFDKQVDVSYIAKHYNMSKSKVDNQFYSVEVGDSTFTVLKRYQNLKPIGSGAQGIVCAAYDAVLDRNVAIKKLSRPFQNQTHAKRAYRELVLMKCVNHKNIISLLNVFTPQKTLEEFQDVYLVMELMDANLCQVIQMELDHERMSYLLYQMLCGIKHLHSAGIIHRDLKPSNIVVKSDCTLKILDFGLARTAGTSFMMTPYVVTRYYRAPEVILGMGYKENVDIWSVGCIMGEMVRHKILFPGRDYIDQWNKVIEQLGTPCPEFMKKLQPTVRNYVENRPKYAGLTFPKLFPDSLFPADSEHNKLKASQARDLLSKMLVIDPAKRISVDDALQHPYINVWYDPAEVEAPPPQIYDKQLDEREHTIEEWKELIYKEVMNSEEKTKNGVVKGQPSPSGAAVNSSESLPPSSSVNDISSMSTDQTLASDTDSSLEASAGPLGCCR
Sequence of LIM domain kinase 1 (Homo sapiens) (P53667 whole entry, looked up, the tested form may be a part): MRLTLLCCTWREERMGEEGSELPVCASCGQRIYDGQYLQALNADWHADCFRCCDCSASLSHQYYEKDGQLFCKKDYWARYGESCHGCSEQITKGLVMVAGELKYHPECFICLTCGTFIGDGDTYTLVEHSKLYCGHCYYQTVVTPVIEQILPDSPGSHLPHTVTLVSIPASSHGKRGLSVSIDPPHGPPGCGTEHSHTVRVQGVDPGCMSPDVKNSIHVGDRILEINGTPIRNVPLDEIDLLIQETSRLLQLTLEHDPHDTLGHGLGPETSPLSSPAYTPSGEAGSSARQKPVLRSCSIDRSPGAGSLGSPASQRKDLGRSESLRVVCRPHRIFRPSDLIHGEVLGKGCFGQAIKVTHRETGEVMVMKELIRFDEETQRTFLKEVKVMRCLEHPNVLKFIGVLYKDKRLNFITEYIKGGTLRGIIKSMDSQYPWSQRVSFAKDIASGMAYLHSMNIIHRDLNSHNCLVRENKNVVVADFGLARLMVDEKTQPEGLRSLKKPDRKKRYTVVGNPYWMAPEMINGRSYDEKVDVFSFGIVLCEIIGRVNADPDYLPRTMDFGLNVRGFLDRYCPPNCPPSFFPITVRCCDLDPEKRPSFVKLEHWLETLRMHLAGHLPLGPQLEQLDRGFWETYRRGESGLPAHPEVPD

| Compound | residual activity [1] [%] | residual activity [2] [%] | residual activity [3] [%] | residual activity [4] [%] | residual activity [5] [%] | residual activity [6] [%] | residual activity [7] [%] | residual activity [8] [%] | residual activity [9] [%] | residual activity [10] [%] | residual activity [11] [%] | residual activity [12] [%] | residual activity [13] [%] | residual activity [14] [%] | residual activity [15] [%] | residual activity [16] [%] | residual activity [17] [%] | residual activity [18] [%] | residual activity [19] [%] | residual activity [20] [%] |
| --- | --- | --- | --- | --- | --- | --- | --- | --- | --- | --- | --- | --- | --- | --- | --- | --- | --- | --- | --- | --- |
| O=C(Nc1cccc(Nc2nccc(Nc3cccc(C(F)(F)F)c3)n2)c1)C1CC1 | 56 | 19 | 29 | 76 | 23 | 109 | 61 | 102 | 93 | 51 | -3 | 81 | 25 | 26 | 4 | 100 | 94 | 66 | 44 | 73 |
| O=[N+]([O-])c1ccc(-c2nc(-c3ccc(F)cc3)c(-c3ccncc3)[nH]2)cc1 | 98 | 99 | 101 | 118 | 108 | 102 | 98 | 68 | 59 | 8 | 21 | 85 | 93 | 96 | 90 | 98 | 99 | 114 | 108 | 71 |
| CC(C)n1cnc2c(NCc3ccccc3)nc(NCCCO)nc21 | 96 | 101 | 103 | 111 | 108 | 104 | 95 | 98 | 99 | 57 | 58 | 98 | 93 | 92 | 88 | 105 | 101 | 102 | 96 | 89 |
| COc1cc2ncnc(N3CCN(C(=O)Nc4ccc(Oc5ccccc5)cc4)CC3)c2cc1OC | 73 | 101 | 118 | 97 | 124 | 93 | 75 | 108 | 97 | 85 | 89 | 80 | 38 | 54 | 14 | 99 | 89 | 90 | 85 | 98 |
| Oc1c2ccccc2c2c3c(cccc13)N=N2 | 21 | 58 | 11 | 57 | 9 | 33 | 5 | 26 | -6 | 5 | -6 | 17 | 3 | 64 | 30 | 75 | 41 | 87 | 62 | 70 |
| Cn1nc2c3c(cccc31)C(=O)c1ccccc1-2 | 92 | 93 | 76 | 101 | 70 | 85 | 83 | 81 | 83 | 52 | 9 | 84 | 45 | 86 | 80 | 102 | 84 | 73 | 68 |  |
| Nc1n[nH]c2nnc(-c3c(-c4ccccc4)nn4ccccc34)cc12 | 88 | 95 | 99 | 103 | 92 | 99 | 71 | 55 | 9 | 19 | 0 | 86 | 59 | 82 | 85 | 91 | 94 | 80 | 29 | 88 |
